Only some compounds are listed: those with a hit (about 4.1% of all), similar ones and a draw of the others.
Peg3 prom inh = Peg3 promoter activity inhibition; HeLa PEG-Prom luciferase reporter, luminescence, overnight; inhibition, % at 20 µM; hit rate 1.7% among 360,000;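 active means inhibition of at least 50% at 20 µM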
TRPM1 prom inh = MITF TRPM1 promoter inhibition in SK-MEL-5 cells; SK-MEL-5 TRPM1 promoter luciferase, 24 h; inhibition, % at 12.5 µM; hit rate 0.83% among 330,000; AID 488899;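 active means mean inhibition across replicates of 60% or more, whatever share of single replicates reaches that level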
Shn3 3UTR inh = Schnurri-3 reporter inhibition in Clone20 osteoblasts; hit rate 0.52% among 360,000; inhibition, % at 12.5 µM; Clone20 osteoblast Shn3 3'UTR firefly luciferase, 24 h;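 active means mean inhibition of at least 75% with every replicate also reaching 75%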
EBV LMP1 NFkB = reduces LMP1-driven NF-kappaB luciferase signal | AID 504558 | inhibition, % at 12.5 µM | hit rate 0.69% among 350,000 | LMP1-induced NF-kappaB luciferase reporter cells, luminescence; in the data active means inhibition above about 41%
TWEAK-Fn14 inh = inhibitors of TWEAK-Fn14 interaction signaling. TWEAK-stimulated Fn14 reporter cells, luciferase luminescence, 8 h. inhibition, % at 10 µM. hit rate 2% among 360,000. AID 1159606; in the data active means inhibition above about 50%
TROY NFkB inh = TROY signaling inhibition; Q293 LMP1-TROYcd NF-kB luciferase reporter, 4 h; inhibition, % at 10 µM; hit rate 0.98% among 360,000;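 active means compounds whose plate-normalised and pattern-corrected inhibition of the luciferase reporter signal at the single screening dose is 50% or more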
Numbers stand for hits.

For O=[N+]([O-])c1ccc(N2CCOCC2)c2cccnc12 the results were Peg3 prom inh inactive, TRPM1 prom inh inactive, Shn3 3UTR inh inactive, EBV LMP1 NFkB inactive, TWEAK-Fn14 inh inactive and TROY NFkB inh inactive.
For O=C(CF)N(O)c1ccc(C=Cc2ccccc2)cc1 the results were Peg3 prom inh inactive, TRPM1 prom inh inactive, Shn3 3UTR inh inactive, EBV LMP1 NFkB 88, TWEAK-Fn14 inh inactive and TROY NFkB inh inactive.
Screening COc1cc2c3c(c1OC)Oc1ccc(cc1)C[C@H]1c4c(cc(OC)c(OC)c4Oc4ccc(cc4)C[C@@H]3N(C)CC2)CCN1C returned Peg3 prom inh 87, TRPM1 prom inh 91, Shn3 3UTR inh inactive, EBV LMP1 NFkB inactive, TWEAK-Fn14 inh inactive and TROY NFkB inh inactive.
For Ic1ccccc1CN[C@@H]1C2CCN(CC2)[C@@H]1C(c1ccccc1)c1ccccc1 the results were Peg3 prom inh 86, TRPM1 prom inh inactive, Shn3 3UTR inh inactive, EBV LMP1 NFkB inactive, TWEAK-Fn14 inh inactive and TROY NFkB inh inactive.
For CCOc1ccc(Cl)cc1CNCCc1ccccc1F the results were Peg3 prom inh 74, TRPM1 prom inh inactive, Shn3 3UTR inh inactive, EBV LMP1 NFkB inactive, TWEAK-Fn14 inh inactive and TROY NFkB inh inactive.
Screening C[N+]1(C)C2CCC1CC(OC(=O)C(CO)c1ccccc1)C2 (configuration not stated) returned Peg3 prom inh inactive, TRPM1 prom inh inactive, Shn3 3UTR inh inactive, EBV LMP1 NFkB inactive, TWEAK-Fn14 inh inactive and TROY NFkB inh inactive.
Screening O=C1NC(=O)C(Cc2ccccc2)(Cc2ccccc2)C(=O)N1 returned Peg3 prom inh inactive, TRPM1 prom inh inactive, Shn3 3UTR inh inactive, EBV LMP1 NFkB inactive, TWEAK-Fn14 inh inactive and TROY NFkB inh inactive.
Screening CC(C)C[C@H](NP(=O)(O)O[C@@H]1O[C@@H](C)[C@H](O)[C@@H](O)[C@H]1O)C(=O)N[C@@H](Cc1c[nH]c2ccccc12)C(=O)O returned Peg3 prom inh inactive, TRPM1 prom inh inactive, Shn3 3UTR inh inactive, EBV LMP1 NFkB inactive, TWEAK-Fn14 inh inactive and TROY NFkB inh inactive.
C[N+]1(C)[C@@H]2CC[C@H]1CC(OC(=O)C(CO)c1ccccc1)C2 (some centres not stated) was read as Peg3 prom inh inactive, TRPM1 prom inh inactive, Shn3 3UTR inh inactive, EBV LMP1 NFkB 80, TWEAK-Fn14 inh inactive and TROY NFkB inh inactive.
NP(=O)(OCC(F)(F)F)Oc1ccccc1 (configuration not stated) was read as Peg3 prom inh inactive, TRPM1 prom inh inactive, Shn3 3UTR inh inactive, EBV LMP1 NFkB inactive, TWEAK-Fn14 inh inactive and TROY NFkB inh inactive.
For O=C1NCN(c2ccccc2)C12CCN(C(c1cccc3ccccc13)c1nnnn1-c1ccc3c(c1)OCCO3)CC2 (configuration not stated) the results were Peg3 prom inh inactive, Shn3 3UTR inh inactive, TWEAK-Fn14 inh inactive and TROY NFkB inh inactive.
Screening COc1cccc(C(c2nnnn2-c2ccc3c(c2)OCCO3)N2CCC(n3c(=O)[nH]c4ccccc43)CC2)c1OC (configuration not stated) returned Peg3 prom inh inactive, Shn3 3UTR inh 87, TWEAK-Fn14 inh inactive and TROY NFkB inh inactive.
O=[N+]([O-])c1ccc(N2CCOCC2)c2c1no[n+]2[O-] was read as Peg3 prom inh 96, Shn3 3UTR inh inactive, EBV LMP1 NFkB inactive, TWEAK-Fn14 inh 103 and TROY NFkB inh inactive.
`CC(=O)O[C@H]1CCC2C3CCC4=CC(=O)CCC4=C3C=C[C@@]21C` (some centres not stated) gave Peg3 prom inh inactive, TRPM1 prom inh inactive, Shn3 3UTR inh inactive, EBV LMP1 NFkB inactive, TWEAK-Fn14 inh inactive and TROY NFkB inh inactive.
Screening CN1CCC(O)(c2ccc(Cl)cc2)C(C(=O)c2ccc(Cl)cc2)C1 (configuration not stated) returned Peg3 prom inh inactive, TRPM1 prom inh inactive, Shn3 3UTR inh inactive, EBV LMP1 NFkB inactive, TWEAK-Fn14 inh inactive and TROY NFkB inh inactive.
Screening COc1cc2c3cc1Oc1c(OC)c(OC)cc4c1[C@H](Cc1ccc(cc1)Oc1cc(ccc1O)C[C@H]3N(C)CC2)N(C)CC4 returned Peg3 prom inh 70, TRPM1 prom inh 80, Shn3 3UTR inh inactive, EBV LMP1 NFkB inactive, TWEAK-Fn14 inh inactive and TROY NFkB inh inactive.
c1ccc(-c2[nH]c(-c3ccccc3)[n+](CC3CO3)c2-c2ccccc2)cc1 (configuration not stated) was read as Peg3 prom inh inactive, TRPM1 prom inh inactive, Shn3 3UTR inh inactive, EBV LMP1 NFkB inactive, TWEAK-Fn14 inh 80 and TROY NFkB inh inactive.
COC(=O)C1=C(c2ccc(S(C)(=O)=O)cc2)C[C@@H]2CC[C@H]1N2C(=O)NC1CCCCC1 was read as Peg3 prom inh inactive, TRPM1 prom inh inactive, Shn3 3UTR inh inactive, EBV LMP1 NFkB inactive, TWEAK-Fn14 inh inactive and TROY NFkB inh inactive.
Screening C[C@H]1CCC/C=C/[C@@H]2C[C@H](O)C[C@H]2[C@@H](O)/C=C/C(=O)O1 returned Peg3 prom inh 59, TRPM1 prom inh 89, Shn3 3UTR inh 88, EBV LMP1 NFkB inactive, TWEAK-Fn14 inh 61 and TROY NFkB inh inactive.
COc1cc2c(cc1O)C[C@H]1c3c(cc(O)c(OC)c3-2)CCN1C was read as Peg3 prom inh inactive, TRPM1 prom inh inactive, Shn3 3UTR inh inactive, EBV LMP1 NFkB inactive, TWEAK-Fn14 inh inactive and TROY NFkB inh inactive.
Screening O=c1[nH]c2ccccc2n1C1CCN(C(c2ccccc2OC(F)(F)F)c2nnnn2-c2ccc3c(c2)OCCO3)CC1 (configuration not stated) returned Peg3 prom inh 89, Shn3 3UTR inh inactive, TWEAK-Fn14 inh 76 and TROY NFkB inh inactive.
For O=C(c1cccc(C(F)(F)F)c1)N1C[C@H]2C[C@@H](C1)c1cccc(=O)n1C2 the results were Peg3 prom inh inactive, TRPM1 prom inh inactive, Shn3 3UTR inh inactive, EBV LMP1 NFkB inactive, TWEAK-Fn14 inh inactive and TROY NFkB inh inactive.
Screening ClCCN(CCCl)c1ccc(-n2cnc3c(Cl)ncnc32)cc1 returned Peg3 prom inh 104, TRPM1 prom inh 84, Shn3 3UTR inh inactive, EBV LMP1 NFkB inactive, TWEAK-Fn14 inh 75 and TROY NFkB inh inactive.
Screening COc1ccc(-n2nnnc2C(c2ccnc3ccccc23)N2CCC(n3c(=O)[nH]c4ccccc43)CC2)cc1 (configuration not stated) returned Peg3 prom inh inactive, Shn3 3UTR inh inactive, TWEAK-Fn14 inh inactive and TROY NFkB inh inactive.
`COC(=O)C1=C(c2ccc(OC)c(OC)c2)C[C@@H]2CC[C@H]1N2C(=O)NCCOc1ccc(OC)cc1` gave Peg3 prom inh inactive, TRPM1 prom inh inactive, Shn3 3UTR inh inactive, EBV LMP1 NFkB inactive, TWEAK-Fn14 inh inactive and TROY NFkB inh inactive.
For CC(=O)O[C@H]1CCC2C3CC[C@H]4[C@@H](O)[C@H](O)CC[C@]4(C)C3CC[C@@]21C (some centres not stated) the results were Peg3 prom inh inactive, TRPM1 prom inh inactive, Shn3 3UTR inh 96, EBV LMP1 NFkB inactive, TWEAK-Fn14 inh inactive and TROY NFkB inh inactive.
For COc1ccc(-n2nnnc2C(c2cccc(OC)c2OC)N2CCC(n3c(=O)[nH]c4ccccc43)CC2)cc1 (configuration not stated) the results were Peg3 prom inh 55, Shn3 3UTR inh inactive, TWEAK-Fn14 inh inactive and TROY NFkB inh inactive.
Screening Cc1c2ccncc2c(C)c2c1[nH]c1ccccc12 returned Peg3 prom inh 102, TRPM1 prom inh 89, Shn3 3UTR inh inactive, EBV LMP1 NFkB inactive, TWEAK-Fn14 inh inactive and TROY NFkB inh inactive.
